Only some compounds are listed: those with a hit (about 6.8% of all), similar ones and a draw of the others.
KB-3-1 cytotox = kills parental KB-3-1 adenocarcinoma cells | KB-3-1 viability, CellTiter-Glo ATP luminescence, 72 h | Potency, µM (top dose mostly 46.1 µM), usual class: cytotoxic | 400,000 compounds, 1.4% hits | AID 1347075; note: % is set by controls: 0 for no effect and ±100 for the full control effect; nearly all actives have a fitted effect of over 60% in size
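Using CellTiter-Glo luminescence, growth of non-resistant KB-3-1 adenocarcinoma cells is assessed 72 h after pin-tool compound addition at 37 °C. Normalized responses across the concentration series yield fitted curves.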
TSG101-PTAP inh = blocks PTAP/TSG101 interaction to inhibit HIV-1 budding; 340,000 tested, under 10 active; Fluorescence polarization, FITC-PTAP peptide / Tsg101 binding; Potency, µM (series often up to 115 µM), without a hit: at the highest dose activity change, negative = inhibition, actives largely listed as inhibitors; Q99816; active = well fitted inhibition curve with a large enough effect in the main read-out, with a control signal flat, not every such curve was filed as active; inconclusive = small, poorly fitted or top-dose-only effect, or effect the other way, or a change in a side signal; inactive = no such curve, though single readings can be large or run the other way; note: % of control where 0% means no effect
Target sequence (Q99816 whole entry, looked up): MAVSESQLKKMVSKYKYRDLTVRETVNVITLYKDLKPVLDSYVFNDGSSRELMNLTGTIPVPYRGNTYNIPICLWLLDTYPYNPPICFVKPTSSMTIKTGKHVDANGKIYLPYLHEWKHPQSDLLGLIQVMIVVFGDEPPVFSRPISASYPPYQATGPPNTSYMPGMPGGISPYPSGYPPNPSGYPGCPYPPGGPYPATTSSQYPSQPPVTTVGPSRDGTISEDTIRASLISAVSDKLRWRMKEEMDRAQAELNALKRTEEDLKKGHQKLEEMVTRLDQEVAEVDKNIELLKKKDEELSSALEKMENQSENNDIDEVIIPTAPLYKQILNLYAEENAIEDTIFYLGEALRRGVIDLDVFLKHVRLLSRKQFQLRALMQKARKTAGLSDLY
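Fluorescence polarization binding of Tsg101 binding domain (10 uM final) to FITC-labeled PTAP peptide (50 nM final) in HEPES pH 7.5 buffer with NaCl, Tween 20, EDTA, TCEP. Compounds added before peptide; binding 20 min at RT.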
MCF10A rerep = induces DNA re-replication in MCF 10a normal breast cells | Potency, µM (series often up to 46.1 µM), without a hit: at the highest dose activity, positive = re-replication, usual class: activators | MCF 10A DNA re-replication, Hoechst nuclear intensity, 48 h | 350,000 compounds, 2.9% hits; note: % of control where 0% means no effect; nearly all actives have a fitted effect of over 50% in size
PINK1 expr mod = PINK1 expression modulation; PINK1 immunofluorescence, high-content cytometry, 24 h; Potency, µM (highest dose often 76.6 µM), for the others: at the highest dose activation (PINK1 increase), most hits filed as activators; 410,000 compounds, 0.2% hits; active = well fitted activation curve with a large enough effect; inconclusive = small, poorly fitted or top-dose-only effect; cell line not stated here; note: % of control where 0% means no effect; nearly all actives have a fitted effect of over 65% in size
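PINK1 protein level read as immunofluorescence by microplate cytometer in a fixed, stained stable cell line after 24 h exposure to five compound concentrations, with CCCP as control.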
KB-V1 cytotox = kills drug-selected multidrug resistant KB-V1 cells; AID 1347076; 400,000 compounds, 3.4% hits; Potency, µM (titrated, usually from 46.1 µM), usual class: cytotoxic; KB-V1 MDR cells viability, CellTiter-Glo, 72 h; note: % is set by controls: 0 for no effect and ±100 for the full control effect; nearly all actives have a fitted effect of over 60% in size
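Luminescent ATP read-out (CellTiter-Glo, 10 min) measures survival of drug-selected KB-V1 MDR cells after 72 h, 37 degrees C compound exposure. Medium: phenol-red-free DMEM, 10% FBS. Values from fitted concentration-response curves.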
SW480 rereplic = induces DNA re-replication in SW480 colon adenocarcinoma cells. Potency, µM (series often up to 46.1 µM), for the others: at the highest dose re-replication activation, actives largely listed as activators. SW480 DNA re-replication, Hoechst DNA content imaging, 48 h. 340,000 compounds, 1.8% hits; note: % of control where 0% means no effect; nearly all actives have a fitted effect of over 55% in size
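SW480 cells exposed to compounds for 48 hr at 37 C, 5% CO2, then Hoechst-stained 40 min. Nuclear DNA content imaged by fluorescence scanning (405 nm excitation, 500-530 nm emission); re-replication scored as increased high-intensity nuclei.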
Active calls of the source: *; i = inactive; ? = inconclusive; / = no result shown; [ ] = dose if it differs, or a comment. Unless noted, calls come from the whole dose curve; as a rule, active = well fitted curve in the direction sought with a large enough effect; inconclusive = small, poorly fitted or top-dose-only effect, or another doubt; inactive = no such curve, though single readings can be large; an effect the other way counts as inactive or inconclusive. Potency is the fitted concentration of half-maximal effect.

SMILES | KB-3-1 cytotox | TSG101-PTAP inh | MCF10A rerep | PINK1 expr mod | KB-V1 cytotox | SW480 rereplic
CC(=O)Nc1ccc(S(=O)(=O)NCCOc2ccc(Cl)cc2C)cc1 | 8.2µM* | -5.9% | -11.7% | -2.1% | i | 5.0%
O=c1cc(N=Nc2ccc(Cl)cc2)[nH]c(=O)[nH]1 | ? | -0.8% | 3.66µM* | -3.8% | i | 5.17µM*
CC(C)CCNC(=O)c1cnn2c(C(F)(F)F)cc(-c3ccco3)nc12 | ? | -10.4% | -10.0% | 0.8%[38.3 µM] | 11.2µM* | -0.3%
CC(=O)c1cc(C#N)c(Oc2cccc(C(F)(F)F)c2)nc1C | i | -2.1% | -2.4% | 1.4% | i | -3.0%
CN(c1ccccc1)S(=O)(=O)c1cccc(NC(=O)CSc2nncs2)c1 | ? | -3.0% | -4.6% | 1.6% | 4.11µM* | ?
N#Cc1cnc2cc(-c3ccccc3)nn2c1N | ? | -4.2% | 12.7% | 2.4% | 2.59µM* | -19.3%
O=C(NC1CCN(Cc2ccccc2)CC1)c1cccc(S(=O)(=O)Nc2cc(C(F)(F)F)ccc2Cl)c1 | ? | 0.8% | ? | 4.7% | 23.1µM* | 27.8%
O=S1(=O)CCO[C@H]2CCCC[C@@H]2N1Cc1ccccc1F | i | / | / | / | i | /
CCCCc1ccc(NC(=O)C(=O)NCCN2CCN(Cc3ccc([N+](=O)[O-])cc3)CC2)cc1 | i | -3.1% | 3.26µM* | 3.6% | ? | 9.5%
O=C(NNC(=O)c1ccc([N+](=O)[O-])o1)c1ccccc1 | ? | -6.1% | ? | -3.0% | ? | ?
O=C(Oc1ccccc1)N1CCC2(CC1)CCN(c1ncccn1)CC2 | / | / | / | -0.3% | / | /
CCOC(=O)Cc1c(C)nc2c(-c3cccc(Br)c3)c[nH]n2c1=O | i | -4.8% | 7.31µM* | -0.9% | i | 18.4µM*
CC(C)C1C(=O)N(Cc2cn(Cc3ccco3)nn2)CCS(=O)(=O)N1Cc1ccc(-c2ccc(Cl)c(Cl)c2)cc1 (centres undefined) | i | / | / | 0.0% | 13µM* | /
CCOC(=O)[C@H]1[C@H]2COc3ccc(Cl)cc3[C@@H]2N2C(=O)c3cc(OC)ccc3NC(=O)[C@@]12C | ? | -6.5% | 3.6% | 0.9% | i | 14.8%
Nc1c(C(=O)Nc2ccc(Br)cc2)sc2nc(-c3ccco3)ccc12 | i | 4.2% | 5.17µM* | 2.5% | 5.17µM* | ?
Fc1ccc(CNC(=S)Nc2cccc(Cl)c2)cc1 | i | 0.2% | 16.4µM* | ? | i | 4.7%
CC(=O)Nc1ccc(Oc2ccc([N+](=O)[O-])cc2Cl)cc1 | i | -1.3% | 1.5% | 0.8% | i | -1.4%
Cc1ccc(CNC(=O)c2nc(SCc3ccc(F)cc3)ncc2Cl)cc1 | / | / | / | 3.9% | / | /
COc1cc(NS(=O)(=O)c2ccc(C)c(C)c2)c(OC)cc1Cl | ? | -4.1% | ? | 3.1%[38.3 µM] | 18.4µM* | 20.7%
COc1ccc(C2Nc3ccccc3C(=O)N2c2cccc3ccccc23)cc1COc1c(C)cccc1C (centres undefined) | 13µM* | / | / | 0.5% | i | /
CCC(CC)c1nn2c(N)c(/C=C3\C(C)=Nc4ccccc43)c(=O)nc2s1 | i | -3.6% | 23.1µM* | -0.7% | ? | -5.8%
O=C(CCS(=O)(=O)c1ccc(Cl)cc1)NCCN1C(=O)S/C(=C\c2ccccc2F)C1=O | i | 0.8% | 18.5% | -1.8% | 13µM* | 3.0%
CC(=O)OCC(=O)[C@@]1(O)CCC2C3C[C@H](C)C4=CC(=O)C=CC4(C)C3C(O)CC21C (some centres undefined) | / | / | -2.6% | / | / | -0.9%
O=C(O)c1ccc(-c2nc(-c3ccccc3)c(-c3cccs3)[nH]2)cc1 | i | 0.4% | 0.8% | -0.7% | i | 0.0%
COc1ccc(CCNc2ncnc3sc(C(=O)N4CCCCC4)c(C)c23)cc1OC | / | / | / | 2.4% | / | /
SMILES | KB-3-1 cytotox | TSG101-PTAP inh | MCF10A rerep | PINK1 expr mod | KB-V1 cytotox | SW480 rereplic
C#CCOCCOCCOCCNc1nc(N2CCN(C(=O)CCCCCCCCCCNC(=O)[C@H](CCCCN)n3cc(C[C@@H](C)CC)nn3)CC2)nc(N2CCN(C(=O)CCCCCCCCCCNC(=O)[C@H](CCCN=C(N)N)n3cc(C[C@@H](C)CC)nn3)CC2)n1 | i | 11.9% | 16.4µM* | -0.5% | i | 2.5%[9.22 µM]
CCOC(=O)c1cccc(Nc2c3c(nc4ccccc24)CCC3)c1 | i | / | / | 7.8% | ? | /
O=c1c(-c2nnc(SCc3ccc(Cl)cc3)o2)cccn1Cc1ccccc1 | i | -5.8% | 16.6% | 15.3%[38.3 µM] | 4.61µM* | 18.7%
OC[C@H]1O[C@@H](n2cnc3c(NC4CCCC4)nc(Cl)nc32)[C@H](O)[C@@H]1O | i | 1.5% | -8.8% | 0.5% | i | 4.3%
CCOC(=O)c1c(CSc2nc(C)cc(C)c2C#N)n(C)c2cc(Br)c(OC(C)=O)cc12 | ? | 1.2% | 5.3% | -0.1% | ? | 1.1%
CCOC(=O)c1c(S(=O)(=O)N2CCCC(C(=O)Nc3cccc(C#N)c3)C2)c(C)n(C)c1C (centres undefined) | i | / | / | 0.6% | i | /
COc1ccc(CN(CCCN2CCOCC2)C(=O)Nc2ccccc2)cc1OC | i | -7.0% | -3.7% | 2.2%[38.3 µM] | 7.31µM* | -3.1%
Cc1nnsc1C(=O)Oc1ccc(C#N)cc1 | i | / | / | -0.3% | i | /
CCNC(=O)NCc1cccc(Cl)c1 | / | / | 1.4% | / | / | -1.8%
CCOC(=O)C(/C(C)=N/NC(=O)C1CC1c1ccccc1)C(C)C (centres undefined) | i | -1.2% | -1.6% | 1.6% | 16.4µM* | ?
O=C(NNC(=S)NC1CCCCC1)c1cccc(S(=O)(=O)Nc2ccccc2Cl)c1 | ? | -1.8% | -8.3% | 0.1% | 20.6µM* | ?
COc1ccc(OC)c(C2=NOC(C(=O)NCc3ccco3)C2)c1 (centres undefined) | ? | -0.4% | 13µM* | 12.3% | 16.4µM* | ?
CC(=O)c1ccc(NC(=O)C2CCN(S(=O)(=O)c3ccc4c(c3)CCCN4C(=O)C3CCC3)CC2)cc1 | i | / | / | -1.0% | i | /
Cc1ccccc1S(=O)(=O)Nc1nc2ccccc2nc1N1CCc2ccccc2C1 | i | -1.0% | 13.5% | 4.6% | 20.6µM* | ?

Assay outcomes deposited in PubChem BioAssay by National Center for Advancing Translational Sciences (NCATS).
